# Biological target: MRC1L1
# Experiment: pooled miR-30 sensor sort-seq; sequence = guide strand
# Conditions: shRNA
row,Sequence,sensor-assay potency score (higher = more potent)
1,TAACAACACAGTCAGCATCTTC,-0.367
2,TTGCTCATGAATCTCTGTGATG,-0.904
3,TAGAGAGTGATAGCAACCCAGT,-0.877
4,TAAAGCTACACAATCATTCCGT,0.804
5,TTCTGAATTGACATCATTCAGC,-0.303
6,TATAGTAACAGTGACCATGGAA,0.0156
7,TTATAGATTAAAAATTGCCTGG,-0.0737
8,TTGTTTTCAAACTTGAACGGGA,0.456
9,TTTCTCATCTCTGTGAATCTTG,0.274
10,TACAGCTTGAAACACAAGCTTG,-1.09

# Biological target: MRFAP1
# Experiment: as above
# Conditions: shRNA
row,Sequence,sensor-assay potency score (higher = more potent)
1,TTCGCAATCTCCTTGGCCTTCT,-0.202
2,TCCTCGGCCTTCTCGCACCTCT,-1.7
3,TCTGGATGAGCATATTGTCCAT,-0.959
4,TCTCCTTGGCCTTCTCCTCGGC,-0.368
5,CTGGATGAGCATATTGTCCATC,-2.34
6,TTGATCTGGATGAGCATATTGT,-0.361
7,TTGACCAGAATCCATTGGCTGG,-0.987
8,TTCTCCTCGGCCTTCTCGCACC,-1.46
9,AGCACCTCCACTTCCTCCGGTT,-1.22
10,TTTGATCTGGATGAGCATATTG,-1.65
11,TATCCGCCGGACCAGCTCCACC,-1.87
12,ATGAGCATATTGTCCATCTCCC,-0.693

# Reference: the OligoGym collection
